CHX counter: counter-screen for Shiga toxin inhibitors: cycloheximide protein synthesis inhibition; cell reporter, cycloheximide protein synthesis inhibition counterscreen; max response, %; 12% of 300,000 active; in the data active = max response mostly above about 13%, no sharp cut-off; inactive = mostly below about 14%; note: read at 38.3 µM for the half of the compounds with a filed dose; 0% is about no effect
Pf growth 96h: inhibits malaria parasite growth, 96 h; P. falciparum luciferase reporter growth, 96 h; Potency, µM (highest dose often 28.7 µM), for the others: top-dose activity change, negative = inhibition, usual class: inhibitors; 6.9% of 320,000 active; note: potency is the fitted concentration of half-maximal effect; % is set by controls: 0 for no effect and ±100 for the full control effect
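Two-generation exposure (96 h) targets delayed-death phenotype. Reporter parasites carrying integrated firefly luciferase, in red cells at 2% hematocrit and 0.05% parasitemia final, kept at 37 C, 5% CO2; luminescence loss indicates inhibition.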
Pf growth 48h: P. falciparum growth inhibition at 48 hours (one generation) | 5.9% of 310,000 active | Potency, µM (top dose mostly 28.7 µM), for inactives: at the top dose activity change, negative = inhibition, usual class: inhibitors | AID 504832 | P. falciparum luciferase growth in erythrocytes, 48 h; note: potency is the fitted concentration of half-maximal effect; % is set by controls: 0 for no effect and ±100 for the full control effect
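Compounds are pin-transferred into medium, infected erythrocytes (2% hematocrit, 0.1% parasitemia final) are added, and plates sit one parasite generation at 37 C in 5% CO2. Detection reagent is then added and luminescence measured.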
Shiga toxin inh: Shiga toxin inhibition. Vero cells, Shiga toxin protein synthesis inhibition reporter. 9.2% of 290,000 active. inhibition, % at 38.7 µM; in the data active = inhibition mostly above about 28%, no sharp cut-off; inactive = mostly below about 43%; note: 0% is about no effect
AMA1-RON2 inh: AMA1-RON2 (P. falciparum) interaction inhibition; 0.2% of 360,000 active; Potency, µM (highest dose often 58.2 µM), for inactives: at the highest dose activity change, negative = inhibition, most hits filed as inhibitors; AlphaScreen AMA1-biotinylated RON2 peptide binding;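 note: potency is the fitted concentration of half-maximal effect; 0% = vehicle wells and -100% = peptide control; nearly all actives have a fitted effect of over 45% in size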
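AMA1 (3D7) with his tag at 25 nM final met compounds first, then biotinylated RON2 peptide at 25 nM; detection used donor plus acceptor beads, 10 µg/mL apiece, read by AlphaScreen after 30 min at room temperature.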
SARS PLP yeast: inhibitors of SARS-CoV papain-like protease in yeast; S. cerevisiae expressing SARS-CoV PLpro, growth rescue; Potency, µM (highest dose often 32.9 µM), for inactives: at the top dose activity, positive = growth rescue, hits mostly activators; 0.19% of 330,000 active; calls by dose curve; note: potency is the fitted concentration of half-maximal effect; 0% is about no effect; nearly all actives have a fitted effect of over 55% in size
The depositor's hits bear a star; i = inactive; ? = inconclusive; . = not tested or not shown; [ ] = another dose, or the depositor's remark. Compounds with a hit are over-represented: about 19% of the library has one in this group of screens. Unless noted, calls come from the whole dose curve; as a rule, active = well fitted curve in the direction sought with a large enough effect; inconclusive = small, poorly fitted or top-dose-only effect, or another doubt; inactive = no such curve, though single readings can be large; an effect the other way counts as inactive or inconclusive.

SMILES | CHX counter | Pf growth 96h | Pf growth 48h | Shiga toxin inh | AMA1-RON2 inh | SARS PLP yeast
COc1ccc(NC(=O)c2ccc(C(=O)c3ccccc3)o2)cc1 | 30.2* | 35.7% | 7.38µM* | 28.2 | 17.1% | 3.0%
Cn1c(COc2ccccc2)nnc1SCc1nc2ccccc2[nH]1 | -3.1 | 1.47µM* | -14.2% | -4.8 | 42.2% | ?
CN(C)CCCNC(=O)/C(=C\C=C\c1ccccc1)NC(=O)c1ccc([N+](=O)[O-])cc1 | 1.7 | ? | ? | -5.6 | 1.9% | 0.9%
Cc1cc(N=Nc2ccc(C)c(N=Nc3cc(C)c(N)cc3N)c2)c(N)cc1N | 61.6* | 134.4% | 83.7% | 76.2* | 22.4µM* | 1.4%
O=c1c2ccccc2nc(-c2ccccc2)n1Cc1ccccc1 | 22.2 | -23.5% | 16.9% | 83.1* | 3.7% | -12.1%
Cn1c(=O)[nH]c(=O)c2c1nc(SCC(O)CCl)n2Cc1ccccc1 (stereo not drawn) | -2.8 | ? | -2.5% | -8.4 | -1.6% | 13.3%
C=CCn1c(-c2ccc(OC)cc2)nc2ccccc21 | 35.5* | 0.2% | 1.8% | 30.3* | -4.8% | -9.0%
COc1ccc(NS(=O)(=O)c2cc(NC(=O)[C@@H](NC(=O)c3ccccc3)C(C)C)ccc2C)cc1 | -2.7 | 9.28µM* | 9.28µM* | -1.7 | -1.4% | 10.3%
O=C(O)CCc1ccc(-c2ccccc2)n1CC1CCCO1 (stereo not drawn) | -4.1 | . | 1.2% | -13.4 | 6.7% | -2.7%
Cc1[nH]c2ccccc2c1CN1CCC(Cc2ccccc2)CC1 | 3.7 | -181.9% | ? | -7.3 | -25.7% | -1.9%
Cc1nc2ccc(NC(=S)N3CCN(c4ccccn4)CC3)cc2nc1C | -4.2 | ? | 1.1% | -10.8 | -8.0% | -13.5%
CC(C)c1nc(SCC(=O)N2CC(=O)Nc3ccccc32)c2ccccc2n1 | -1.7 | 47.4% | -18.1% | -16.8 | 4.7% | -0.7%
O=[N+]([O-])c1cc(C=NN2CCCCCC2)ccc1Cl | . | . | . | . | 14.1µM* | .
Cc1cc(NCc2ccccc2)c2ccccc2n1 | -2.3 | ? | 3.29µM* | -8.3 | -1.9% | -1.8%
CC(=O)c1ccc(-n2c(CCC(=O)O)ccc2-c2ccccc2)cc1 | -6.4 | 9.4% | 0.3% | -2.7 | -6.2% | 1.4%
CN(C[C@H](Cc1ccccc1)N(C[C@H](Cc1ccccc1)N(CCc1cc(C(F)(F)F)cc(C(F)(F)F)c1)N=O)N=O)N=O | -1.2 | 4.15µM* | ? | -31.6 | -5.4% | -1.1%
Cc1cc(C)c(S(=O)(=O)/N=C2/C=C(Sc3ncn[nH]3)C(=O)c3ccccc32)cc1C | 32.6* | 10.4µM* | 1.65µM* | 48.3* | -26.1% | -65.3%
Oc1ccc(Br)cc1/C=N/Nc1ncc(-c2ccccc2)cn1 | -3.0 | ? | ? | -17.1 | 6.9% | -1.9%
Cc1cc(C)c2nc(SCC(=O)N3CC(=O)Nc4ccccc43)c(C#N)cc2c1 | -1.9 | ? | 13.1µM* | -8.1 | 9.9% | 21.7%
OCC1(Cc2ccccc2Cl)CCN(C/C=C/c2ccccc2)CC1 | -0.7 | 3.3% | 11.7µM* | -3.7 | -3.3% | 1.6%
Cc1cccc(-c2nc(C#N)c(N3CCCCC3)o2)c1 | 27.4* | 72.2% | 97.9% | 37.3* | -29.9% | 0.7%
COc1ccc2nc(C)c(C(=O)OCCN(C)C)cc2c1 | -1.8 | 18.7% | 69.6% | 1.0 | . | -2.9%
C=CCn1c(C(O)c2ccccc2)nc2ccccc21 (stereo not drawn) | 16.0* | -23.3% | 31.0% | . | 2.3% | ?
Cc1cc(O)c(Sc2ncn[nH]2)cc1NS(=O)(=O)c1ccc(Cl)cc1 | . | -3.1% | -8.1% | . | 61.6%[11.6 µM] | 6.8%
CC(C)(C)CC(C)(C)c1ccc(O)c(Cc2ccc(Cl)cc2Cl)c1 | . | 3.01µM* | 1.9µM* | . | 1.8% | .
SMILES | CHX counter | Pf growth 96h | Pf growth 48h | Shiga toxin inh | AMA1-RON2 inh | SARS PLP yeast
Cc1nnc2sc(SCC(=O)N3CCCCC3)nn2c1=O | 0.6 | 0.828µM* | 2.62µM* | 15.7 | 14.6% | 3.4%
COC(=O)c1ccc(CN2C(=O)NC(CC(C)C)C2=O)cc1 (stereo not drawn) | -1.7 | 20.1%[5.75 µM] | -7.1% | -9.6 | 9.4% | 1.2%
Cc1c([N+](=O)[O-])c(C(=O)Nc2ccc3c(c2)OCCO3)nn1C | 51.6* | . | 164.2% | 85.0* | 3.1% | -8.5%
Cc1ccc(-c2csc(N=C(N)N)n2)cc1 | 28.1* | -44.6% | ? | 63.5* | -7.6% | -1.0%
O=c1cc(C(Cl)(Cl)Cl)oc2c1ccc1ccccc12 | -1.3 | 0.262µM* | 0.131µM* | 21.6 | -13.3% | 0.1%
CCCCCC(=O)Nc1cccc(C2=NOC3(C2)C[C@H](C(N)=O)N(C(=O)CC)C3)c1 (stereo partly drawn) | -4.5 | 47.6% | 45.6% | -7.5 | 13.9% | 0.6%
O=S(=O)(Cc1cc(Sc2ccc(Cl)cc2)nc(-c2ccccc2)n1)c1ccccc1 | -1.3 | ? | . | 44.9 | -6.1% | 10.0%
O=C1NCN(c2ccccc2)C12CCN(CC1COc3ccccc3O1)CC2 (stereo not drawn) | . | -11.4% | ? | . | . | .
O=c1oc2ccccc2n1CSc1nc2ccccc2s1 | 41.4* | -4.5% | 264.3% | 95.8* | 26.6% | ?
CCCS(=O)(=O)c1nc(S(=O)(=O)c2ccc(C)cc2)c(N2CCOCC2)s1 | 3.0 | -22.7% | 11.7µM* | 9.0 | -3.7% | 4.4%
COc1ccc(C)cc1S(=O)(=O)n1cnc2ccccc21 | -1.8 | 5.9% | 16.2% | -6.3 | 10.0% | 6.1%
CCC(=O)c1ccc(OCc2ccccc2)c(OC)c1 | 42.9* | ? | 236.9% | 88.2* | 23.4% | -13.0%
CCCCN(CC)CCCNC(=S)Nc1ccc2nc3n(c(=O)c2c1)CCCCC3 | -0.6 | -4.7% | 1.2% | -8.2 | -0.3% | 12.5%
O=C(CSc1nc2ccccc2s1)NCC1CCCO1 (stereo not drawn) | 18.4 | -25.1% | 48.5% | 30.8 | 26.9% | ?
CCNC(=O)NC(=O)C(C)OC(=O)CCCc1nc2ccccc2s1 (stereo not drawn) | 7.7 | 7.1% | -18.1% | 1.0 | 3.2% | -0.4%
CC1=C(C(=O)Nc2cccnc2)C(c2cccnc2)n2nc(-c3cccs3)nc2N1 (stereo not drawn) | -4.7 | 9.28µM* | -0.1% | 23.5 | -2.6% | 0.6%
Cc1cc(C)nc(SCC(=O)Oc2ccc3oc(=O)cc(C)c3c2)n1 | 2.3 | 37.6% | 34.2% | 42.6 | 0.7% | -1.2%
O=C(Nc1cccc(NC(=O)c2ccc(Br)o2)n1)c1ccc(Br)o1 | 12.4 | 53.5% | 3.0% | 5.9 | ? | 24.5%
Cc1onc(-c2ccccc2)c1C(=O)Nc1ccc(S(=O)(=O)NC(C)(C)C)cc1 | 7.3 | -0.4% | ? | 8.0 | -10.3% | 1.1%
Fc1ccc2nc(Nc3nc4c(F)cc(F)cc4s3)sc2c1 | 4.5 | 10.4µM* | 0.0% | 38.8 | 64.7% | -16.8%

Screening results from PubChem BioAssay.
